The results in this text go back to PubChem BioAssay.

A short description of test [1]: reduced mouse 2C T cell binding to pMHC/ICAM-1 vesicles – MLPCN validation set, flow cytometry, LFA-1/ICAM-1 modulator project, pilot screen (AID 2523;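 active = response below a set limit, under 55% cells CD8-positive and vesicle-bound, and CD8 cells' 90th-percentile brightness under 279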;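 for vesicle binding response: mean PE anti-B7-1 fluorescence of CD8+ cells relative to row control; 100% = QL9-loaded vesicles with DMSO vehicle in the same plate row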). The note with it: 2C mouse CD8+ T cells, at 7 µM, stronger effect = lower value; double positive events: measured here: CD8+/vesicle+ event percentage. Background: In flow cytometry, cells or beads pass a laser one at a time.

In test [2] the target is Integrin beta-1 (Homo sapiens) + Integrin alpha-4 (Homo sapiens) (UniProt P13612+P05556). Nature of the test: alpha4beta1 integrin LIBS antibody binding reduction – U937 cells, HUTS-21 mAb, flow cytometry, validation set, VLA-4 allosteric modulator project, pilot screen (AID 2674;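 active = inhibition above 50%, about 3 SD of the validation set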;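 note: antibody binding induced by the VLA-4 ligand LDV present at three times its Kd; 0% = LDV ligand with antibody and no compound and 100% = antibody without LDV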). The conditions noted are these: HUTS-21 LIBS mAb binding, at 6.7 µM, stronger effect = higher value, binding induced by LDV ligand.
Sequence of Integrin beta-1 (Homo sapiens) + Integrin alpha-4 (Homo sapiens) (P05556 whole entry, looked up): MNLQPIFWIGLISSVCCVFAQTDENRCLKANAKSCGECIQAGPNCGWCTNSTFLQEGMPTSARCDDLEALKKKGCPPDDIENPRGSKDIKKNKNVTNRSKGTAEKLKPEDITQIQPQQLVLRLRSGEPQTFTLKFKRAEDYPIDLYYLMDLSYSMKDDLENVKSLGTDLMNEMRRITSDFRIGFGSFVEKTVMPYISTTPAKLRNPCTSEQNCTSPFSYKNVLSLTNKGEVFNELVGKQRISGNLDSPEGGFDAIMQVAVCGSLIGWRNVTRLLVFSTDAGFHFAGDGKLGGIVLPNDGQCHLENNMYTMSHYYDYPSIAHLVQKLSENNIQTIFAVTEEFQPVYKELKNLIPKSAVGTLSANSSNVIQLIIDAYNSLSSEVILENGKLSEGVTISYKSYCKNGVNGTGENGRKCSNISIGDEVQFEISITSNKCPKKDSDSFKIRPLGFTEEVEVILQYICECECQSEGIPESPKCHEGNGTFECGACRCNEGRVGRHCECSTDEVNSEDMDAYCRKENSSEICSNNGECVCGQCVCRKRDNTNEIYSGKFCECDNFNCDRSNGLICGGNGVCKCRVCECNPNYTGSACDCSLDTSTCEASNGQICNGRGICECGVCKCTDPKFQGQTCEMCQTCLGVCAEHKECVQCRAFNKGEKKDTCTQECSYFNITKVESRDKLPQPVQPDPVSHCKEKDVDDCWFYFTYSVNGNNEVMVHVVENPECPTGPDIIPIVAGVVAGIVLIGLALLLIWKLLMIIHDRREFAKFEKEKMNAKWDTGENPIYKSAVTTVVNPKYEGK
Sequence of Integrin beta-1 (Homo sapiens) + Integrin alpha-4 (Homo sapiens) (P13612 whole entry, looked up): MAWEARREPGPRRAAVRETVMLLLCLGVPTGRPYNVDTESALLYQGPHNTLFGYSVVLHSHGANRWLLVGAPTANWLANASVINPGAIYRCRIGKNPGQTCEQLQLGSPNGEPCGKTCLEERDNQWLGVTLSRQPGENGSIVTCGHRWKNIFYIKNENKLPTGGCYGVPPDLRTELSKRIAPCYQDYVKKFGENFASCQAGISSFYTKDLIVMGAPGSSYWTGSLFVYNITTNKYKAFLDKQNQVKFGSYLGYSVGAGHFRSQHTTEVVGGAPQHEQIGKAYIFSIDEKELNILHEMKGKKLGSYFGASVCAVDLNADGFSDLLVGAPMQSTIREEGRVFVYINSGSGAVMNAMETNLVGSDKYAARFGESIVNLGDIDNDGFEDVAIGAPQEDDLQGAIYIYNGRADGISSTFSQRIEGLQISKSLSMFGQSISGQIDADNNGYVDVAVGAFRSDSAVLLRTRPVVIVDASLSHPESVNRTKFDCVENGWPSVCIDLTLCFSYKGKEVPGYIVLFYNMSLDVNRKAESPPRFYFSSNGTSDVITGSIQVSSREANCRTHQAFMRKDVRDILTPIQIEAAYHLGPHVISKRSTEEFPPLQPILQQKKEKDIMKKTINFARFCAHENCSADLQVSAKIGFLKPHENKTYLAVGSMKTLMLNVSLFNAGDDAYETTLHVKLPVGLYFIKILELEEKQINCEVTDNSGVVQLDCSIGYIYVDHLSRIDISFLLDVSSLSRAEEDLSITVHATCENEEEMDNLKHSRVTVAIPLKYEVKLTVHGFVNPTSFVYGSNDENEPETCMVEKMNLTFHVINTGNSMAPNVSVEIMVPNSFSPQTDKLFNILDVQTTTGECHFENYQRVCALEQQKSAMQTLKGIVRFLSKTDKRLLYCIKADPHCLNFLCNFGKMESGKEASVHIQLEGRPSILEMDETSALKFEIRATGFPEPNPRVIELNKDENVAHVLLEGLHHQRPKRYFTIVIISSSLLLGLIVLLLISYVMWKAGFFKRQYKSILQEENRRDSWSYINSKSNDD

A short description of test [3]: calorie-restriction mimetic ROS inhibitors, yeast – validation compound set, pilot screen (AID 2706;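 active = superoxide response below 65% of plate, a cut near 3 SD across the whole screen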;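 note: yeast exposed to compound for one week at 30 degrees C before staining; 100% = mean of all compound wells on the same plate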). The note with it: S. cerevisiae aging, superoxide DHE fluorescence; at 10 µM, stronger effect = lower value.
Test [4] has as its target Beta-adrenergic receptor kinase 1 (Homo sapiens) (UniProt P25098). Nature of the test: GRK2 binders displacing RNA aptamer, biochemical, validation, human GRK2, bead flow cytometry (AID 488806;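 active = aptamer binding inhibition above 30%, about 3 SD of noise from non-fluorescent compounds; inactive = inhibition at or below 30%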). The conditions noted are these: bead-bound GRK2, FAM-aptamer displacement, at 10 µM, stronger effect = higher value.
Test [5] concerns the target Beta-2 adrenergic receptor (Homo sapiens) (UniProt P07550). Description: agonist-induced loss of surface beta2AR – cell-based, FAP fluorogen, flow cytometry, validation set, pilot screen (AID 504459;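 active = percent response above 42, roughly 3 SD of non-fluorescent test compounds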;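 note: agonist-driven loss of surface beta2AR via internalization measured by FAP dye flow cytometry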). The conditions noted are these: Am2.2-beta2AR cells, at 10 µM, stronger effect = higher value.
Test [6] has as its target AP-2 complex subunit beta (Homo sapiens) (UniProt P63010). Nature of the test: beta-arrestin/AP2 interaction blockers – biochemical, validation set, GST-AP2 beads, flow cytometry, pilot screen (AID 504541).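 Note: AP2 carries R879A mutation and is captured from E. coli lysate; bead-bound FITC arrestin peptide fluorescence measuring arrestin peptide binding to AP2; 0% = DMSO wells and 100% = excess unlabeled arrestin peptide control.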 The note with it: FITC arrestin peptide, at 10 µM, stronger effect = higher value, AP2 beta2 appendage fragment, R879A mutant.
A short description of test [7]: cytosolic pH regulators acting via V-ATPase – S. cerevisiae, pHLuorin, HTS validation (AID 504600; in the data active = response above about 15%;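 note: plate controls were DMSO for no effect and reference compound for full effect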). The conditions noted are these: V-ATPase proton transport, at 10 µM, stronger effect = higher value.
The test system of test [8] is anti-desmoglein-3 scFv antibody binding to human DSG3. Description: blockers of pathogenic pemphigus antibody–desmoglein-3 binding – biochemical, validation compound set, bead-based, flow cytometry, pilot screen (AID 588368;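 active = binding below the plate cutoff, the plate median minus 3 SD, with a reading above zero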;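 note: signal is the median channel fluorescence of bead-bound GFP antibody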). The conditions noted are these: Protein G beads, DSG3-Fc, scFv-GFP binding, at 10 µM, stronger effect = lower value.
Test [9] in a line: Nile Red efflux blockade in pump-expressing yeast – validation compound set, multiplex, phenotypic, pilot screen (AID 588506;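 active = efflux inhibition above 0.42, the validation set average plus 4 SD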;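 note: Nile Red retained in cells so higher fluorescence means more efflux inhibition; 0 = negative control wells and 1 = enniatin B 25 µM full block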). The note with it: S. cerevisiae pump-expressing triplex, Nile Red efflux flow cytometry; at 10 µM; stronger effect = higher value; the pumps come from Candida albicans.
The target of test [10] is ATP-binding cassette sub-family B member 6 (Homo sapiens) (UniProt Q9NP58). Nature of the test: blockers of ABCB6-driven porphyrin uptake – K562-ABCB6 cells, flow cytometry, validation set, pilot screen (AID 588550;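 active = inhibition above the screen-wide mean plus 3 SD, about 51%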;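 note: 0% = DMSO wells and 100% = benzethonium chloride 70 µM positive control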). The note with it: K562-ABCB6 porphyrin accumulation, 1 h, at 10 µM, stronger effect = higher value.
Sequence of ATP-binding cassette sub-family B member 6 (Homo sapiens) (Q9NP58 whole entry, looked up): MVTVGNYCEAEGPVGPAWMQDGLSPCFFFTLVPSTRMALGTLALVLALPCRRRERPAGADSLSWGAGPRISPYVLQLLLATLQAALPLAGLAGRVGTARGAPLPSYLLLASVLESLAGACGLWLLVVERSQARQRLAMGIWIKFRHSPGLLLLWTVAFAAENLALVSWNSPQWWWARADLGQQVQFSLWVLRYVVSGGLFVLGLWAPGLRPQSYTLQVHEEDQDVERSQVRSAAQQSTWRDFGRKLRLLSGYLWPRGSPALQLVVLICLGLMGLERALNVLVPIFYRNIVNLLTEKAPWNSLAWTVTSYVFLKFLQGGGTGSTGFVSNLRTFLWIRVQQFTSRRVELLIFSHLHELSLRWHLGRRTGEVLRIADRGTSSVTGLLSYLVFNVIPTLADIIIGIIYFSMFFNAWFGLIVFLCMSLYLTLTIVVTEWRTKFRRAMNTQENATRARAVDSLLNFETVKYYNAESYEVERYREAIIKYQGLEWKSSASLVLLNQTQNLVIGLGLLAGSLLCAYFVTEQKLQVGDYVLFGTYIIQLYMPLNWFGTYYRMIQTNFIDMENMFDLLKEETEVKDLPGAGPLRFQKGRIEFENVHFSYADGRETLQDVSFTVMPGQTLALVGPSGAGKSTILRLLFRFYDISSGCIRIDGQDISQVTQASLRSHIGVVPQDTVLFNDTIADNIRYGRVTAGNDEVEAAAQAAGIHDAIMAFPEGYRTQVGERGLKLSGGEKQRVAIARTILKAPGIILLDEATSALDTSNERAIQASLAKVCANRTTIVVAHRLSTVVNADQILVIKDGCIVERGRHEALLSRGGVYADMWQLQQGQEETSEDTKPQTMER
Test [11] in a line: AML differentiation inducers, ER-HoxA9 marrow cells – cell-based, GFP/MAC1 double positive, flow cytometry, validation set, primary screen (AID 588685;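 active = differentiation response of at least 50%, scaled between solvent and reference control, from cells with both markers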;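 note: compound exposure lasts four days before antibody staining and flow analysis; 0% = DMSO wells and 100% = 5 µM fulvestrant positive control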). The note with it: stronger effect = higher value, normalized: vehicle 0, fulvestrant 100.

Activity calls are given as the source filed them.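 Rule for the calls, unless noted: active = inhibition above 54%, about 3 SD of non-fluorescent compounds; inactive = the rest.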

Sequence of AP-2 complex subunit beta (Homo sapiens) (P63010 whole entry, looked up, the tested form may be a part, one chain of several): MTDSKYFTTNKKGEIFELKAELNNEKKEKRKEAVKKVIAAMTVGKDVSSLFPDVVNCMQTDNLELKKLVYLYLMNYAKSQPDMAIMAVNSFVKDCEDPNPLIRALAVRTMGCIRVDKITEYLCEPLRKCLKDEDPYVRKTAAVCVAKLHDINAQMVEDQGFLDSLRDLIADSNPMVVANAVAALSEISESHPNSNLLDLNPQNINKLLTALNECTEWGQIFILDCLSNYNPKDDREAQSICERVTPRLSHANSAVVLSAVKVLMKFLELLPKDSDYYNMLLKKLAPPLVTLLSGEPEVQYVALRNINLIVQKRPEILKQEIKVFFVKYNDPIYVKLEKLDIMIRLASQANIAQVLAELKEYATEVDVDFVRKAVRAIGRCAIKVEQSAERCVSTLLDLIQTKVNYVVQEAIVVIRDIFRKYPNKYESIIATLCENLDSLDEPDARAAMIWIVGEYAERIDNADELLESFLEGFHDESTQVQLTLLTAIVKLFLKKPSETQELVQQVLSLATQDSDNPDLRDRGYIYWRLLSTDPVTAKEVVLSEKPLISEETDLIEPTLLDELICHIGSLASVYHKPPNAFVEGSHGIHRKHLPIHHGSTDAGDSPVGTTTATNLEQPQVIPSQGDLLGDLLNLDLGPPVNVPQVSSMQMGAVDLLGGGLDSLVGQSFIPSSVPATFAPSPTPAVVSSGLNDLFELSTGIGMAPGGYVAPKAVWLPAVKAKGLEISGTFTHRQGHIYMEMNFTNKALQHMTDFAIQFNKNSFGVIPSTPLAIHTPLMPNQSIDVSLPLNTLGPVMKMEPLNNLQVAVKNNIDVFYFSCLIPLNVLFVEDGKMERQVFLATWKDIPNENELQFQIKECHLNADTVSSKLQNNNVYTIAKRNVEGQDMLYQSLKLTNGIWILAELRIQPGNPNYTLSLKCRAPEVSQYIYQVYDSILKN
Sequence of Beta-adrenergic receptor kinase 1 (Homo sapiens) (P25098 whole entry, looked up): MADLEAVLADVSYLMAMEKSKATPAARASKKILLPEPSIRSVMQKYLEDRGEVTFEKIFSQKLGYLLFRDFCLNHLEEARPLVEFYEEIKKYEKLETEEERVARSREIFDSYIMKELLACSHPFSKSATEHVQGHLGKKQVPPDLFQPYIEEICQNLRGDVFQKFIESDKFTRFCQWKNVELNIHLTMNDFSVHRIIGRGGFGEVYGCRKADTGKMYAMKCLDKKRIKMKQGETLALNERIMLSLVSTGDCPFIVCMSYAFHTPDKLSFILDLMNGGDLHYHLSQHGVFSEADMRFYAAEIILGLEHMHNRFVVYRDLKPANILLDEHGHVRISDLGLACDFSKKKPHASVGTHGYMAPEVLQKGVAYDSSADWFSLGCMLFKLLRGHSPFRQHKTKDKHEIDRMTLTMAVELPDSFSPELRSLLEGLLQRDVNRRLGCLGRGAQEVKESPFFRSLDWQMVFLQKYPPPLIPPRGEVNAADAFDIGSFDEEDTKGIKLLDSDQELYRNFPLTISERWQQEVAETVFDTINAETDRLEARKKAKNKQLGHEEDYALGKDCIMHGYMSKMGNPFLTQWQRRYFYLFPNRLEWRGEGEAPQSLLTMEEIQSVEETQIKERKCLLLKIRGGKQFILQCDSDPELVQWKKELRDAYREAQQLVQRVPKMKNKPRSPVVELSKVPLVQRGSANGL
Sequence of Beta-2 adrenergic receptor (Homo sapiens) (P07550 whole entry, looked up): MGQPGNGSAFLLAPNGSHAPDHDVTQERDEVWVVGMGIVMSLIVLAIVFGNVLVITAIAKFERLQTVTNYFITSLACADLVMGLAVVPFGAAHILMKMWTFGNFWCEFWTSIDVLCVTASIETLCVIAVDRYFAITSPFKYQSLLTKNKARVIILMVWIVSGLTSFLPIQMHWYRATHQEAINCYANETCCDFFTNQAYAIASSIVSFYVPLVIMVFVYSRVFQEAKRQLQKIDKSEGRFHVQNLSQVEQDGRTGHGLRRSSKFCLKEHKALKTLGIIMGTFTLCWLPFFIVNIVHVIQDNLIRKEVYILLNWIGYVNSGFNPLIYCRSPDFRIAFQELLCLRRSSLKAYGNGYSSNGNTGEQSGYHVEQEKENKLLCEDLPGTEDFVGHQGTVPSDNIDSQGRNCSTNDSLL

As for `CC(=O)N1CC23C=CC(CC2CC12CCCCCC2)O3` (stereo unspecified), in test [1], the double positive events amounted to 61.4%. Moreover, the vesicle binding response in [1] was 200% (inactive). Also, the inhibition in [2] is 3.99% (inactive); in test [6], -0.87% (inactive); in [10], 0% (inactive). For the same molecule, the superoxide response (% of plate) in [3] was 102% (inactive). In addition, in test [4], the aptamer binding inhibition is 8% (inactive). Also, the response is -21.9% (inactive) in test [5] and -29.7% (inactive) in test [7]. Also, the binding (% of control) in test [8] is 104% (inactive). Also, the efflux inhibition (fraction of control) in test [9] is -0.09 (inactive). For the same molecule, the differentiation response in test [11] was 0% (inactive).
Turning to `Nc1ncnc2c1ncn2C1OC(CO)C(O)C1O` (stereo unspecified), in test [1], the double positive events was 48.3%. Besides, the vesicle binding response in test [1] is 175% (inactive). Besides, the values for the inhibition in test [2], in [6] and in test [10] were -6.77% (inactive), -4.3% (inactive) and 5% (inactive), respectively. The superoxide response (% of plate) in [3] is 102% (inactive). The aptamer binding inhibition in test [4] is 3% (inactive). Besides, the response in [7] is 0.12% (inactive). The binding (% of control) in test [8] is 110% (inactive). Further, the efflux inhibition (fraction of control) in test [9] was -0.01 (inactive). For the same molecule, in [11], the differentiation response is -18% (inactive).
In test [1], `CN1CCN(CCCN2c3ccccc3Sc3ccc(C(F)(F)F)cc32)CC1` came in with a double positive events of 64.7%. For the same molecule, in test [1], the vesicle binding response is 215% (inactive). Moreover, the results for the inhibition in test [2], in test [6] and in test [10] were 57.6% (active), 1.45% (inactive) and 8% (inactive), respectively. For the same molecule, in test [3], the superoxide response (% of plate) was 80.3% (inactive). The aptamer binding inhibition in test [4] was -2% (inactive). Moreover, the response was 23.7% (inactive) in [5] and 24.5% (active) in [7]. Also, the binding (% of control) in [8] was 109% (inactive). Also, the efflux inhibition (fraction of control) in test [9] was 0 (inactive). Further, the differentiation response in test [11] was 7.82% (inactive).
In turn, `CC(C)(C)C(=O)NC(=S)Nc1sc2c(c1C(N)=O)CCC2` showed a double positive events in test [1] of 60.2%. The vesicle binding response in test [1] was 119% (inactive). In addition, the inhibition in test [2] was -4.52% (inactive); in test [6], 2.56% (inactive); in test [10], 4% (inactive). The superoxide response (% of plate) in test [3] was 109% (inactive). Further, in [4], the aptamer binding inhibition is 2% (inactive). The values for the response in test [5] and in [7] were 7.03% (inactive) and -1.19% (inactive), respectively. Moreover, the binding (% of control) in test [8] was 96.6% (inactive). The efflux inhibition (fraction of control) in test [9] was -0.24 (inactive). For the same molecule, the differentiation response in test [11] is -29.6% (inactive).
`N=C1C(c2ccccc2)=C(O)CN1CCCO`: the double positive events in [1] turned out to be 58.1%. Besides, the vesicle binding response in test [1] is 157% (inactive). In addition, the inhibition in test [2] was 2.3% (inactive); in test [6], -7.8% (inactive); in [10] it was 12% (inactive). Moreover, the superoxide response (% of plate) in test [3] was 91.2% (inactive). In [4], the aptamer binding inhibition was 3% (inactive). For the same molecule, the figures for the response in test [5] and in [7] were -12.9% (inactive) and -6.01% (inactive), respectively. Besides, the binding (% of control) in test [8] is 93.8% (inactive). Besides, the efflux inhibition (fraction of control) in test [9] was -0.06 (inactive). Also, the differentiation response in [11] was -31.2% (inactive).
For `O=C(NC(CO)Cc1ccc([N+](=O)[O-])cc1)C(Cl)Cl` (stereo unspecified), in [1], the double positive events is 57.3%. Further, the vesicle binding response in [1] is 146% (inactive). For the same molecule, the values for the inhibition in test [2], in test [6] and in [10] were -11.4% (inactive), 0.05% (inactive) and 14% (inactive), respectively. Besides, in test [3], the superoxide response (% of plate) is 100% (inactive). Also, the aptamer binding inhibition in [4] was 15% (inactive). Further, the response in [7] was 0.32% (inactive). In addition, the binding (% of control) in test [8] is 100% (inactive). In addition, in test [9], the efflux inhibition (fraction of control) was -0.24 (inactive). Moreover, in test [11], the differentiation response was -24.4% (inactive).
On to `COc1cccc(OC)c1C(=O)Nc1nc2ccc([N+](=O)[O-])cc2s1`, for which the double positive events in test [1] was 60.8%. Further, the vesicle binding response in [1] is 91.9% (inactive). Also, the inhibition was -14.5% (inactive) in [2], 10.3% (inactive) in [6] and 8% (inactive) in [10]. The superoxide response (% of plate) in [3] was 101% (inactive). Also, the aptamer binding inhibition in [4] is -2% (inactive). Also, the response in test [5] is 4.56% (inactive); in test [7] it was 1.22% (inactive). The binding (% of control) in [8] was 101% (inactive). The efflux inhibition (fraction of control) in [9] is 0.005 (inactive). For the same molecule, the differentiation response in test [11] is -3.11% (inactive).
In turn, `CCCCNC(=O)NS(=O)(=O)c1ccc(C)cc1` registered a double positive events in test [1] of 56.1%. In addition, the vesicle binding response in test [1] is 172% (inactive). Further, the inhibition in test [2] is 12.8% (inactive); in [6], -9.7% (inactive); in test [10], 9% (inactive). For the same molecule, the superoxide response (% of plate) in [3] is 108% (inactive). Further, in [4], the aptamer binding inhibition is 4% (inactive). In addition, in test [7], the response was 8.22% (inactive). In [8], the binding (% of control) is 99% (inactive). For the same molecule, the efflux inhibition (fraction of control) in test [9] is -0.05 (inactive). The differentiation response in [11] is -19.6% (inactive).
For `CC12CCC(C(=O)Nc3ccccc3Br)(C/C1=N\O)C2(C)C` (stereo unspecified), the double positive events in test [1] came out at 58.3%. In [1], the vesicle binding response was 154% (inactive). For the same molecule, the results for the inhibition in test [2], in [6] and in test [10] were -6.77% (inactive), -0.26% (inactive) and 9% (inactive), respectively. Further, the superoxide response (% of plate) in test [3] is 92.2% (inactive). Besides, the aptamer binding inhibition in [4] is 3% (inactive). For the same molecule, the response in [7] was 2.28% (inactive). Also, the binding (% of control) in [8] was 96% (inactive). Besides, the efflux inhibition (fraction of control) in test [9] was -0.12 (inactive). Moreover, the differentiation response in [11] is -9.89% (inactive).
For `CN(C)C(=O)C(CCN1CCC(O)(c2ccc(Cl)cc2)CC1)(c1ccccc1)c1ccccc1`, the double positive events in [1] turned out to be 70.4%. Besides, the vesicle binding response in [1] is 180% (inactive). Besides, the inhibition in test [2] was 44% (inactive); in test [6] it was 2.98% (inactive); in test [10], 2% (inactive). In test [3], the superoxide response (% of plate) was 86.8% (inactive). Besides, the aptamer binding inhibition in [4] was 1% (inactive). Also, the response in test [7] was 6.9% (inactive). The binding (% of control) in test [8] was 104% (inactive). Besides, the efflux inhibition (fraction of control) in [9] is 0.08 (inactive). For the same molecule, the differentiation response in test [11] was -3.02% (inactive).
With `CCSc1nc(O)c(C2OC(=O)c3c2ccc(OC)c3OC)c(=O)n1CC` (stereo unspecified), the double positive events in test [1] amounted to 69.4%. The vesicle binding response in test [1] was 289% (inactive). Further, the inhibition was -1.79% (inactive) in test [2], -2.62% (inactive) in [6] and 109% (active) in test [10]. For the same molecule, the superoxide response (% of plate) in test [3] is 86.4% (inactive). The aptamer binding inhibition in test [4] is 2% (inactive). For the same molecule, the figures for the response in test [5] and in [7] were 15.5% (inactive) and -1.36% (inactive), respectively. The binding (% of control) in [8] was 101% (inactive). For the same molecule, the efflux inhibition (fraction of control) in test [9] is 0.12 (inactive). In addition, in [11], the differentiation response was 20% (inactive).
In test [1], `CCn1cc(C(=O)O)c(=O)c2cc(F)c(N3CCNCC3)cc21` returned a double positive events of 70.1%. In addition, the vesicle binding response in [1] is 276% (inactive). The results for the inhibition in test [2], in test [6] and in test [10] were 14.2% (inactive), 5.87% (inactive) and 2% (inactive), respectively. In addition, the superoxide response (% of plate) in test [3] is 104% (inactive). Besides, the aptamer binding inhibition in [4] was 2% (inactive). For the same molecule, the values for the response in [5] and in [7] were 29.6% (inactive) and 7.15% (inactive), respectively. In addition, in test [8], the binding (% of control) is 98% (inactive). In [9], the efflux inhibition (fraction of control) is 0 (inactive). Moreover, the differentiation response in test [11] is 10.8% (inactive).
In turn, `CCOC(=O)COc1ccc2c(=O)c(-c3ccccc3)coc2c1` yielded a double positive events in test [1] of 61.7%. Besides, the vesicle binding response in [1] is 236% (inactive). Moreover, the inhibition in test [2] was 21% (inactive); in test [6], 1.34% (inactive); in test [10], -4% (inactive). Also, in test [3], the superoxide response (% of plate) was 92.8% (inactive). Also, in test [4], the aptamer binding inhibition is 0% (inactive). Moreover, the response was -10.5% (inactive) in [5] and 0.65% (inactive) in test [7]. Moreover, the binding (% of control) in test [8] was 100% (inactive). Moreover, the efflux inhibition (fraction of control) in [9] was -0.09 (inactive). Further, the differentiation response in test [11] was -7.94% (inactive).

In general, inhibition refers to the drop in the measured response relative to a control, in per cent.
